The text below walks through data of the supplement of paper PMC10981050.

In general, cell viability refers to a read-out of living cells in per cent, often relative to untreated cells.

Molecules are shown by their SMILES. Where a name gives a salt, the structure may show the parent alone.

The test system of the assay is K562. Nature of the assay: cell viability relative to vehicle control; higher = less cytotoxic. As to conditions: 10 µM; SRSF2 genotype: SRSF2 wt/wt. In a few lines: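 After removal of identity-inconsistent compounds, the Selleck bioactive, kinase and epigenetic probe libraries were screened on CRISPR-edited mutant clones and isogenic wild-type clones of four leukaemia lines. Plates were 384-well, each well holding 2000 cells in 50 µL medium and receiving a single 10 µM acoustically dispensed dose. CellTiter-Glo luminescence was read 48 h later, after the supernatant was taken off. Genedata Screener was used to express viability as percent of the on-plate vehicle control.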
On to `Cc1nc(N)sc1-c1ccnc(Nc2ccc(N3CCOCC3)cc2)n1`, for which the cell viability worked out at 64.5%.

For the molecule `C=C[C@]1(C)C[C@@H](OC(=O)CSCCN(CC)CC)[C@]2(C)[C@H](C)CC[C@]3(CCC(=O)[C@H]32)[C@@H](C)[C@@H]1O` [Tiamulin], the cell viability is 90.1%.

On to `C[C@@H]1CC[C@@]2(OC1)O[C@H]1C[C@H]3[C@@H]4CC=C5C[C@@H](O)C[C@@H](O)[C@]5(C)[C@H]4CC[C@]3(C)[C@H]1[C@@H]2C` [Ruscogenin], for which the cell viability was determined as 98%.

`C[C@@H]1O[C@@H](O[C@H]2[C@H](O[C@H]3CC[C@@]4(C)[C@@H](CC[C@]5(C)[C@@H]4CC=C4[C@@H]6CC(C)(C)CC[C@]6(C(=O)O)CC[C@]45C)[C@]3(C)CO)OC[C@H](O[C@@H]3O[C@H](CO)[C@@H](O)[C@H](O)[C@H]3O)[C@@H]2O)[C@H](O)[C@H](O)[C@H]1O` [Pulsatilla saponin D]: the cell viability turned out to be 0.55%.

As for `Cc1cc(C#N)cc(C)c1Oc1nc(Nc2ccc(C#N)cc2)nc(N)c1Br` [Etravirine (TMC125)], the cell viability was 94.6%.

In the case of `CCCNCC(O)COc1ccccc1C(=O)CCc1ccccc1` (stereo not given) [Propafenone HCl], the cell viability worked out at 79.2%.

Regarding `CN1CCN(Cc2ccc(Nc3ncc(Cl)c(Nc4ccccc4S(=O)(=O)N(C)C)n3)cc2)CC1`, the cell viability turned out to be 47.6%.

On to `O=C(O)CNC(=O)c1nc(Cl)c2ccccc2c1O`, for which the cell viability stood at 81.2%.

In the case of `Cc1cc(C2CCCCC2)n(O)c(=O)c1` [Ciclopirox (Penlac)], the cell viability came out at 42.2%.

As for `COc1ccc(CCC(=O)Nc2nc3ccc(Cl)cc3s2)cc1OC`, the cell viability was found to be 92%.

As for `COc1ccc(/C=C/c2cc(O)cc(O[C@@H]3O[C@H](CO)[C@@H](O)[C@H](O)[C@H]3O)c2)cc1O` [Rhapontin], the cell viability turned out to be 92.3%.

For `CC(C)=CCCC(C)(OC1OC(COC2OCC(O)C(O)C2O)C(O)C(O)C1O)C1CCC2(C)C1C(O)CC1C3(C)CCC(OC4OC(CO)C(O)C(O)C4O)C(C)(C)C3CCC12C` (stereo not given) [Gynostemma Extract], the cell viability stood at 102%.

Consider `CC1(C)CC[C@]2(C(=O)O)[C@H](O)C[C@]3(C)C(=CC[C@@H]4[C@@]5(C)CC[C@H](O)[C@@](C)(C=O)[C@@H]5CC[C@]43C)[C@@H]2C1` [Quillaic acid], for which the cell viability was found to be 82.9%.

Take `CCN(CC)CCNC(=O)c1c(C)[nH]c(/C=C2\C(=O)Nc3ccc(F)cc32)c1C` [Sunitinib]: the cell viability stood at 17.6%.

Turning to `CCCCCCCCCCCCCCCC(=O)O` [Palmitic acid], the cell viability was determined as 98.5%.

Consider `C=CCS[S+]([O-])CC=C` (stereo not given) [Allicin], for which the cell viability is 91.8%.

Consider `Cc1ccccc1-c1cc(N2CCN(C)CC2)ncc1N(C)C(=O)C(C)(C)c1cc(C(F)(F)F)cc(C(F)(F)F)c1` [Netupitant], for which the cell viability came to 94.6%.

On to `CCCCCCCCCCCCCCCCOc1nc2ccc(C)cc2c(=O)o1` [Cetilistat], for which the cell viability turned out to be 108%.

For `C[C@H](CCC(=O)O)[C@H]1CC[C@H]2[C@@H]3[C@H](O)C[C@@H]4C[C@H](O)CC[C@]4(C)[C@H]3C[C@H](O)[C@]12C` [Cholic acid], the cell viability came to 100%.

On to `CCCCC(=O)OCC(=O)[C@H]1[C@H](C)C[C@H]2[C@@H]3C[C@H](F)C4=CC(=O)C=C[C@]4(C)[C@@]3(F)[C@@H](O)C[C@@]21C` [Diflucortolone valerate], for which the cell viability was found to be 104%.

As for `CCn1cc(-c2cccc(C(F)(F)F)c2)c2sc(C(=N)NC3CCS(=O)(=O)CC3)cc2c1=O`, the cell viability is 69.9%.

As to `Cc1c(CN2CCN(C(=O)[C@H](C)O)CC2)sc2c(N3CCOCC3)nc(-c3cnc(N)nc3)nc12` [Apitolisib (GDC-0980, RG7422)], the cell viability is 38.9%.

In the case of `CC[C@H](NC(=O)[C@H](C)NC)C(=O)N1C[C@@H](O)C[C@H]1Cc1c(-c2[nH]c3cc(F)ccc3c2C[C@@H]2C[C@H](O)CN2C(=O)[C@H](CC)NC(=O)[C@H](C)NC)[nH]c2cc(F)ccc12`, the cell viability amounted to 99.4%.

Turning to `CC1(C)O[C@H]1COc1c2ccoc2cc2oc(=O)ccc12` [Oxypeucedanin], the cell viability amounted to 97.6%.

In the case of `CCCCCCC1CCC(=O)O1` (stereo not given), the cell viability came out at 97.8%.

Take `CN1[C@@H]2CC[C@H]1C[C@@H](OC(=O)c1c[nH]c3ccccc13)C2` [Tropisetron HCl]: the cell viability was 96.6%.

For the molecule `CC1(C)[C@@H](O[C@H]2O[C@H](C(=O)O)[C@@H](O)[C@H](O)[C@H]2O[C@@H]2O[C@H](C(=O)O)[C@@H](O)[C@H](O)[C@H]2O)CC[C@]2(C)[C@H]3C(=O)C=C4[C@@H]5C[C@@](C)(C(=O)O)CC[C@]5(C)CC[C@@]4(C)[C@]3(C)CC[C@@H]12` [Ammonium Glycyrrhizate], the cell viability stood at 99.3%.

Regarding `Cc1cc2c(F)c(Oc3ncnn4cc(OC[C@@H](C)O)c(C)c34)ccc2[nH]1`, the cell viability came out at 99.5%.

Turning to `CCOc1cc(N2CCC(O)CC2)ccc1Nc1ncc2c(n1)N(C)c1ccccc1C(=O)N2C`, the cell viability turned out to be 88%.

Take `CCCc1nn(C)c2c(=O)[nH]c(-c3cc(S(=O)(=O)N4CCN(C)CC4)ccc3OCC)nc12` [Sildenafil citrate]: the cell viability came out at 103%.

With `CC(O)C(O)c1cnc2nc(N)[nH]c(=O)c2n1` (stereo not given) [6-Biopterin], the cell viability came to 108%.

As for `COc1ccc(-c2ccc3ncc4c(c3c2)n(-c2ccc(N3CCNCC3)c(C(F)(F)F)c2)c(=O)n4C)cn1`, the cell viability came out at 0.16%.

Turning to `CO/N=C(\C(=O)N[C@@H]1C(=O)N2C(C(=O)O)=C(CSc3nnnn3C)CS[C@H]12)c1csc(N)n1` [Cefmenoxime hydrochloride], the cell viability was 100%.

As to `COC(=O)Nc1nc2cc(Sc3ccccc3)ccc2[nH]1` [Fenbendazole (Panacur)], the cell viability was determined as 32.8%.

With `COc1cc2nccc(Oc3ccc(NC(=O)C4(C(=O)Nc5ccc(F)cc5)CC4)cc3)c2cc1OC`, the cell viability stood at 20.6%.

As to `CCCCOc1c(C(=O)c2c(F)cc(C)cc2F)c[nH]c2nncc1-2`, the cell viability stood at 114%.

Regarding `CCCCC(C)(O)C/C=C/[C@H]1[C@H](O)CC(=O)[C@@H]1CCCCCCC(=O)OC` (mixture of isomers) [Misoprostol], the cell viability stood at 84.4%.

Turning to `O=c1sn(-c2cccc3ccccc23)c(=O)n1Cc1ccccc1` [Tideglusib], the cell viability was found to be 82.9%.

In the case of `O=C(COc1ccc(Cl)cc1)NC1CCC(NC(=O)COc2ccc(Cl)cc2)CC1` (stereo not drawn) [ISRIB (trans-isomer)], the cell viability turned out to be 100%.

Consider `CC=C(C)C(=O)O` [Tiglic acid], for which the cell viability came out at 109%.
